This is a sample that favours compounds with a hit; in the whole collection about 19% have one here.
KB-V1 MDR tox: KB-V1 MDR subline cytotoxicity; KB-V1 MDR cells viability, CellTiter-Glo, 72 h; actives 3.4% (n = 400,000); Potency, µM (series often up to 46.1 µM), most hits filed as cytotoxic; note: nearly all actives have a fitted effect of over 60% in size
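In this primary screen, KB-V1 cells overexpressing P-gp are incubated with library compounds (lowest to highest concentration) for 72 h at 37 degrees C before a luminescent ATP viability read.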
DT40 TDP1 CPT: DT40-hTDP1 cell growth loss with CPT; chicken DT40 Tdp1-/-;hTDP1 cells + 20 nM CPT, ATP luminescence, 48 h; Potency, µM (doses to about 46.2 µM), without a hit: top-dose activity change, negative = growth inhibition, hits mostly inhibitors; actives 12% (n = 420,000); AID 686979; note: nearly all actives have a fitted effect of over 55% in size
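Chicken DT40 Tdp1-/- cells complemented with human TDP1, 400 cells/well, exposed to compounds plus 20 nM camptothecin for at least 48 h at 37 C; viability read as ATP content by CellTiter-Glo luminescence.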
HT1080-NT tox: kills 2HG-producing HT-1080-NT fibrosarcoma cells. HT-1080-NT fibrosarcoma viability, CellTiter-Glo ATP luminescence, 48 h. Potency, µM (top dose mostly 46.1 µM), for inactives: at the top dose activity, negative = less viability, hits mostly cytotoxic. actives 1.6% (n = 360,000). AID 686970;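 note: NT is the 2HG producing partner of a matched IDH1 knockdown line; 0% = DMSO-treated cells and -100% = media-only wells without cells; nearly all actives have a fitted effect of over 55% in size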
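HT-1080-NT fibrosarcoma cells (2HG-overproducing), 750 cells/well in RPMI with 5% FBS, dosed after 2 h and incubated 48 h at 37C. CellTiter-Glo luminescence normalized to DMSO and no-cell wells; concentration-response curves fitted and classed.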
TDP1 cell noCPT: qHTS for Inhibitors of human tyrosyl-DNA phosphodiesterase 1 (TDP1): qHTS in cells in absence of CPT; actives 15% (n = 420,000); DT40 Tdp1-/- hTDP1 cells, no CPT, ATP luminescence, 48 h; Potency, µM (highest dose often 46.2 µM), inactives show at the top dose activity change, negative = growth inhibition, actives largely listed as inhibitors; note: nearly all actives have a fitted effect of over 55% in size
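DT40 Tdp1-/-;hTDP1 cells, no CPT (DMSO vehicle only), 400 cells/well; compounds pin-transferred; ≥48 hr, 37 °C; CellTiter-Glo 30 min RT dark, luminescence read.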
HT1080 IDH1KD tx: toxicity to HT-1080 IDH1 knockdown cells (counter line); HT-1080 IDH1 knockdown viability, ATP luminescence, 48 h; Potency, µM (top dose mostly 46.1 µM), inactives show at the top dose activity, negative = toxicity, usual class: cytotoxic; actives 2% (n = 360,000); AID 686971;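 note: 0% = DMSO wells and -100% = cell-free medium wells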
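Assay cells: HT-1080 with IDH1 knockdown, 750 per well, RPMI/5% FBS. Exposure: 48 h at 37 °C following 2 h pre-incubation. Read: CellTiter-Glo luminescence; fitted concentration-response, curve class assigned.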
KB-3-1 cytotox: KB-3-1 parental cell cytotoxicity. KB-3-1 viability, CellTiter-Glo ATP luminescence, 72 h. Potency, µM (titrated, usually from 46.1 µM), most hits filed as cytotoxic. actives 1.4% (n = 400,000). AID 1347075; note: nearly all actives have a fitted effect of over 60% in size
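Cytotoxicity in the drug-sensitive parental line KB-3-1 was scored as loss of CellTiter-Glo luminescence following 72 h incubation with compound. Values come from curve fitting of normalized concentration-response data.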
* marks the source's active call; other numbers are inactive results; i = inactive; ? = inconclusive; / = not tested or not shown; [ ] = dose if it differs, or a comment. Calls come from the whole dose curve; as a rule, active = well fitted curve in the direction sought with a large enough effect; inconclusive = small, poorly fitted or top-dose-only effect, or another doubt; inactive = no such curve, though single readings can be large; an effect the other way counts as inactive or inconclusive. Unless noted, % is set by controls: 0 for no effect and ±100 for the full control effect; potency is the fitted concentration of half-maximal effect.

SMILES	KB-V1 MDR tox	DT40 TDP1 CPT	HT1080-NT tox	TDP1 cell noCPT	HT1080 IDH1KD tx	KB-3-1 cytotox
O=C(O)CCC(=O)NCCn1c(-c2ccccc2)csc1=Nc1ccccc1	i	-9%	6%	-2%	2%	i
Cc1cccc(C(=O)OCC(=O)N(C)C(c2ccccc2)c2ccccc2)c1[N+](=O)[O-]	i	12µM*	-7%[9.24 µM]	7.3µM*	-4%	i
COc1ccc(C(=O)CN2CC(C)SC2=Nc2ccc(Cl)cc2)cc1 (stereo not given)	?	?	0%	23µM*	10%	?
Cc1ccc(OC(C)C(=O)Nc2ccncc2)cc1 (stereo not given)	i	?	4%	13µM*	?	i
CCn1c(N)c(C(=O)NCCOC)sc1=S	i	-3%	19%	0%	13%	i
COc1ccc(C(c2nnnn2C2CCCC2)N2CCC(C)CC2)c(OC)c1 (stereo not given)	?	18µM*	-11%	21µM*	-11%	?
Cc1cc(Cl)n2ncc(-c3ccccc3)c2n1	i	?	18µM*	29µM*	?	i
CCN(CC)c1ccc(C(=O)OCC(=O)NC2CCCCC2C)cc1 (stereo not given)	i	21µM*	1%	15µM*	-4%	i
CC1CCC(NC(=O)C(Cc2ccccc2)n2cccc2)CC1 (stereo not given)	i	?	6%	?	4%	i
COc1ccc(NC(C)C(=O)N/N=C/c2c(O)ccc3ccccc23)cc1 (stereo not given)	?	4.6µM*	-20%	5.8µM*	?	?
Cc1cc(C)c(CN2CCN(C(=O)Cn3ccc(N)nc3=O)CC2)c(C)c1	i	-13%	6%	-16%	-1%	i
COc1ccccc1C(C[N+](=O)[O-])c1c[nH]c2ccccc12 (stereo not given)	?	?	15µM*	?	?	?
O=C(NCc1cccc(C(F)(F)F)c1)c1ccc2sc([C@@H]3O[C@H](CO)[C@@H](O)[C@H]3O)nc2c1	i	?	2%	?	27%	i
COc1ccc(C(=O)Nc2ccncc2)cc1[N+](=O)[O-]	i	-29%	-2%	-20%	0%	i
CCCCCCCC(=O)NNC(=O)c1c(O)c2ccccc2[nH]c1=O	i	?	5%	0%	0%	i
COc1cccc(NC(=O)Cc2ccccc2)c1	i	-24%	0%	-14%	1%	i
C/C(CCC12CC3CC(CC(C3)C1)C2)=N\NC(N)=S	i	15µM*	?	16µM*	?	i
Cc1ccc(-n2nnnc2SCC(=O)NCC2(N3CCCCC3)CCCCC2)c(C)c1	i	-23%	-24%	-10%	-15%	?
O=C(Nc1cccc2ccccc12)/C(=C/c1ccc([N+](=O)[O-])cc1)NC(=O)c1ccccc1	4.6µM*	8.2µM*	-3%	21µM*	-10%	i
COc1ccc(-n2c(/C=C(\C)O)nc(=O)c3c(C)cc(C)nc32)cc1	7.3µM*	?	-1%	?	4%	i
CC1(C(=O)Nc2ccc(Cl)cc2)Cc2c(-c3cccc(C(F)(F)F)c3)ccnc2O1 (stereo not given)	?	?	?	23µM*	?	?
CC1(c2nc3ccccc3[nH]2)c2ccccc2C(=O)N1Cc1ccccc1 (stereo not given)	?	?	-6%	?	4%	i

Screening data (PubChem BioAssay)
